Assay outcomes from PubChem BioAssay.
The list is not random: actives were taken first. Their share in the collection is about 3.4%.
AI-2 QS mod = Vibrio harveyi AI-2 quorum sensing modulation; Vibrio harveyi JMH597 AI-2 luminescence/OD600 ratio, 9 h; stronger effect = lower value; strain lacks LuxN and CqsS sensors; 0 = neutral-control median; activity change, % at 7.5 µM; hit rate 0.4% among 300,000; AID 2094; in the data active means activity change below about -75%, passing the limit was not always enough;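 further: luminescence divided by OD600 gain over 9 h not by final OD600 alone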
SMARCA2 act = activators of SMARCA2 function. activation, % at 9.1 µM. hit rate 1% among 370,000. MG213 cells, MMTV-luciferase reporter, dexamethasone, overnight; in the data active means activation above about 7.8%
HSP90 refold inh = inhibitors of HSP90 luciferase refolding in rabbit reticulocyte lysate; luciferase refolding luminescence, 3 h; inhibition, % at 5.6 µM; hit rate 0.91% among 290,000; AID 1789;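 active means inhibition above the screen-wide mean plus 3 SD, computed separately per campaign, cut at about 16% in these data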;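 further: inhibitors lower the luminescence because luciferase stays unfolded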
HSF1 inh = HSF1 inhibition. activity change, negative = inhibition, % at 7.5 µM (by protocol). NIH3T3-HGL HSE-luciferase, MG132-induced, luminescence 8 h; stronger effect = lower value. hit rate 0.77% among 300,000;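 active means more than half of replicate wells show activity change below -50%, luminescence cut by over half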;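 further: luciferase reports HSF-1 transcriptional activity via heat shock element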
GAA850 FXN act = frataxin GAA850 promoter activation; HEK293 lucGAA850 FXN promoter luciferase reporter, 24 h; percent of 10 µM SAHA response; activation, % at 6 µM; hit rate 0.56% among 360,000; AID 540364;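 active means activation above the average of all compounds screened plus 3 SD, cutoff fixed separately per campaign, cut at about 7.5% in these data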
PG9 Ab binder = PG9 antibody binding by small molecule | hit rate 0.43% among 360,000 | TR-FRET gp120-PG9 antibody binding | inhibition, % at 6.7 µM | AID 624416; in the data active means inhibition above about 8.5%
A number is an active result; 0 = inactive; - = not tested or not shown.

SMILES	AI-2 QS mod	SMARCA2 act	HSP90 refold inh	HSF1 inh	GAA850 FXN act	PG9 Ab binder
CC(C)(C)c1cc[n+](C2=C([O-])c3ccccc3C(=O)/C2=N\S(=O)(=O)c2ccccc2)cc1	0	0	16.3	0	0	0
CS(=O)(=O)Nc1nc2ccccc2[nH]1	0	0	0	-82	0	0
COc1ccccc1N(C)S(=O)(=O)c1ccc(C(=O)NC(C)c2ccccc2)cc1 (stereo unspecified)	0	0	0	-67	0	0
CN(C(=O)C1CCC(CNS(=O)(=O)c2cccc3cccnc23)CC1)C1CCCCC1 (stereo unspecified)	0	0	0	0	0	0
C/C(=N/NC(=O)C1COc2ccccc2O1)c1ccc(Br)s1 (stereo unspecified)	0	0	0	0	0	0
O=c1oc2ccccc2cc1-c1cn2cccnc2n1	0	0	0	0	0	0
COc1ccc(Cl)cc1NC(=O)CSc1nc2ccsc2c(=O)n1CC1CCC(C(=O)O)CC1 (stereo unspecified)	0	0	0	-60	0	0
CCc1nc2ccc(C(=O)NCCN3CCOCC3)cn2c1N(C)Cc1ccc(OC)cc1	-	0	-	-	0	0
CC(C)(C)SCCNC(=O)/C=C/c1ccc(F)cc1	0	0	0	0	0	0
O=C(N[C@@H](Cc1cccnc1)C(=O)N1CCC[C@H]1C(=O)NCCc1ccccc1Cl)c1ccc(Cl)c(Cl)c1	-	0	-	-	-	0
CCc1ccc(NC(=S)Nc2ccc(S(=O)(=O)Nc3ncccn3)cc2)cc1	0	0	0	-56	0	0
CCOC(=O)c1ccc(NC(=O)Cn2nc(C)c3ccccc3c2=O)cc1	-97	0	0	0	0	0
COc1ccc(OC)c2c1C(=O)C(Cl)=C(Cl)C2=O	0	0	0	-70	0	0
CCc1ccccc1Oc1nc(NCc2ccccc2)nc2ccsc12	-	0	-	-	0	0
CC(C)Cc1nc2sc3c(NCc4ccco4)ncnc3c2c2c1COC(C)(C)C2	0	0	0	0	0	0
OCC1OC(C(N=Nc2ccccc2)=NNc2ccccc2)C(O)C1O (stereo unspecified)	-	0	-	-	-	0
CCCCNc1ccc2c(c1)OC[C@H](Cc1ccccc1)NS2(=O)=O	-	0	-	-	-	0
CCOc1cccc(-c2c(C(=O)N/N=C/c3ccc(C)o3)nnn2-c2nonc2N)c1	0	0	0	-68.1	0	0
CCN(CC(=O)NC(C)(C)C)C(=O)COc1c(Cl)cc(Cl)c2ccc(C)nc12	-81	0	0	0	0	0
Cc1[nH]c2ccccc2c1C(=O)COC(=O)c1ccc([N+](=O)[O-])s1	-128.1	0	0	0	0	0
Cc1cc(O)cc(=O)n1-c1cccc([N+](=O)[O-])c1	-	0	-	-	-	0
COc1ccc(-c2nc(-c3ccccn3)no2)cc1	0	0	94	-78	0	0
CCOc1cc(C(=S)N2CCOCC2)ccc1OS(=O)(=O)c1ccc(OC)cc1	0	0	0	-78	0	0
COc1ccc(/C=C2\CN(Cc3ccccc3)C/C(=C\c3ccc(OC)c(O)c3)C2=O)cc1O	0	0	18	0	0	0
CCOC(=O)c1c(NC(=O)CSc2nnc(-c3c[nH]c4ccccc34)n2CCOC)sc2c1CCCC2	0	0	0	0	0	0
SMILES	AI-2 QS mod	SMARCA2 act	HSP90 refold inh	HSF1 inh	GAA850 FXN act	PG9 Ab binder
COc1ccc(CC(=O)Nc2ccc(S(=O)(=O)Nc3cc(C)on3)cc2)cc1	-92	0	0	0	0	0
COc1cc(NS(=O)(=O)c2ccc(NC(=O)/C=C/C(=O)O)cc2)nc(OC)n1	0	0	0	-71.9	0	0
COc1ccc(CN(CCCN2CCOCC2)C(=O)Nc2cccc(Cl)c2)cc1OC	0	0	0	-52.1	0	0
CN1CCCCC(NC(=O)C23CC4CC(CC(C4)C2)C3)C1=O (stereo unspecified)	-	0	-	-	-	0
Cc1ccc(N(C)C(=O)CN(C)S(=O)(=O)c2ccc3c(c2)n(C)c(=O)c(=O)n3C)cc1	0	0	0	-91	0	0
COc1cc(NC(=O)c2ccccc2)c(C)cc1NC(=O)CSc1nnc(-c2cnccn2)n1-c1ccc(C)cc1	-	0	-	-	-	-
CC1CCC(NC(=O)C2CCC(CNS(=O)(=O)c3ccc4c(c3)C(C)(C)C(=O)N4C)CC2)CC1 (stereo unspecified)	-	0	-	-	0	0
O=C(CCc1nc2ccccc2c(=O)[nH]1)NCc1ccco1	0	0	0	-65	0	0
